Assay outcomes as filed in PubChem.
Many of the other results were omitted from the sample, so hits are more common in it than they were.
mHTT-CaM PPI inh: mHTT-calmodulin interaction abrogation. P42858. AlphaScreen His-mHTT/GST-CaM binding, luminescence. inhibition, % at 15 µM. 3.6% of 190,000 active;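 also: 0% = both proteins with DMSO and 100% = one protein alone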
Pf apPOL block: Pf-apPOL DNA polymerase inhibition; Recombinant Pf-apPOL, molecular beacon fluorescence, 1.5 h; inhibition, % at 10 µM; 0.25% of 210,000 active; AID 1794808
Numbers without * were called inactive; i = inactive; · = no result given; ! = not active in a repeat. Rule as the data show it: active = inhibition above about 50%; inactive = the rest.

SMILES	mHTT-CaM PPI inh	Pf apPOL block
CCN(C(=O)CN1C(=O)C(C)N=C(c2ccccc2)c2ccccc21)c1cccc(C)c1 (stereo not given)	26	-1
O=[N+]([O-])c1c(Br)sc(Br)c1[N+](=O)[O-]	52*	·
O=c1[nH]c(O)c(C=C2C=Nc3ccc(OCc4ccccc4)cc32)c(=O)[nH]1	76*	-3
O=c1oc2cc([N+](=O)[O-])c(O)c([N+](=O)[O-])c2s1	68*	-4
Cc1ccc(C2c3c(c4ccccc4oc3=O)Oc3c2c(=O)oc2ccccc32)o1	47	36
O=C(Cc1ccccc1)N1CCN(Cc2ccc(Br)cc2)CC1	12	-2
O=[N+]([O-])C=Cc1cccc(C(F)(F)F)c1	·	2
N#Cc1c(Cl)c(Cl)nc(N2CCCNCC2)c1Cl	100*	-9
c1ccc(Oc2ccc3[nH]cc(CCN4CC4)c3c2)cc1	72*	·
COc1ccc(N2CCN(Cc3ccc(Cl)cc3)CC2)cc1	34	-6
COC(=O)C1=CCCN(C)C1	·	10
O=c1oc2ccccc2c(O)c1C(c1ccc([N+](=O)[O-])cc1)c1c(O)c2ccccc2oc1=O	71*	-7
O=[N+]([O-])/C=C/c1ccc(OCc2ccccc2Cl)cc1	18	-5
COc1cc(/C=C2/C(=O)NC(=O)N(Cc3ccc(F)cc3)C2=O)ccc1O	9	-3
Cc1[nH]c2ccccc2c1CCCNC1CCCCC1	10	-5
Brc1ccc(CN2CCN(c3ccccc3)CC2)cc1	1	-6
O=C1c2ccccc2-c2c3c(cc4ccnc1c24)OCO3	·	77*
O=S(=O)(F)c1ccc(C2=CC(c3ccccc3)n3ncnc3N2)cc1 (stereo not given)	100*	-5
Cc1cccc(CC(=O)N2CCCN(C3CCN(Cc4ccc(F)cc4)C3=O)CC2)c1 (stereo not given)	86*	1
CNCC(O)c1ccc(O)cc1 (stereo not given)	·	-6
CC1N=C(c2ccccc2)c2ccccc2N(CC(=O)Nc2ccc(N(C)C)cc2)C1=O (stereo not given)	35	-24
Cn1c(=O)c2c(c3ccccc31)NC(=S)NN=C2	97*	·
CCCN(CCO)C1CCC(CC)CC1 (stereo not given)	-2	2
COc1ccc(/C=C/[N+](=O)[O-])cc1	26	4
O=[N+]([O-])c1ccc(N2CCCC2)c2ncccc12	7	-2
SMILES	mHTT-CaM PPI inh	Pf apPOL block
COc1ccc2c(c1)C1(CCN(C(=O)c3ccc(OC)c(OC)c3)C1)C(=O)N2C (stereo not given)	6	-2
O=C1CNC(c2ccccc2Cl)c2cc(Br)ccc2N1 (stereo not given)	61*	-1
COC1CC(CC2CCC(C)C(C(C)C(=O)O)O2)OC2(OC(C)(C3CCC(C)(C4OC(C5OC(O)(CO)C(C)CC5C)CC4C)O3)CC2C)C1C (stereo not given)	·	-6
Cc1nn(-c2ccccc2)c([Se])c1C=NC1CCCCC1	63*	-1
COc1ccccc1N1CCN(C(=O)C(O)(c2ccccc2)c2ccccc2)CC1	82*	-13
C/C(=N/O)c1c(C)[nH]c2ccccc12	i	·
NCCc1csc2c1CCCC2	65*	·
O=C(c1cc(Sc2cccc(Cl)c2)nc2ccccc12)N1CCC2(CC1)OCCO2	-11	-6
CN(C)C(=O)Oc1ccc2c(c1)OC(=CC=Cc1ccccc1)C2=O	59*!	-4
CC(C)C(=O)Nc1ccc(N2CCCNCC2)nc1	0	1
Nc1ccc(Br)cc1C(=O)c1ccccc1F	9	-5
Cc1nc2cc(C(=O)N3CCC4(CC3)OCCO4)ccc2n1-c1cccc(F)c1	-4	-4
O=C(O)[C@@H]1CCN1	·	-3
COc1nc(NC(C)C)nc(NC(C)C)n1	-8	-1
Clc1ccc(CN2CCN(c3ccccc3)CC2)c(Cl)c1	26	-3
Cc1nc2cc(C(=O)N3CCC4(CC3)OCCO4)ccc2n1-c1ccc(Br)cc1	57*	-1
OCCN(CCc1ccccc1)Cc1ccccc1	-14	-6
c1cnc2nc(N3CCNCC3)oc2c1	-3	·
O=S(=O)(F)c1ccc(-c2nnc(-c3ccccc3)o2)cc1	9	3
CCOC(=O)[C@]12Cc3cc(OC)ccc3[C@H]1N(C)C(=O)c1cc(OC)ccc12	-14	-3
Cc1c(C(=O)N(C)Cc2ccccc2)oc2ccc(S(=O)(=O)N3CC(C)CC(C)C3)cc12 (stereo not given)	-3	6
O=c1oc2ccccc2c(O)c1C(c1ccccc1[N+](=O)[O-])c1c(O)c2ccccc2oc1=O	24	-5
CC(C)C[C@H]1COc2cccc(N3CCN(C)CC3)c2S(=O)(=O)N1	-2	-6
COc1cc(CN2CCN(c3cccc(Cl)c3)CC2)cc(I)c1O	58*	-6
Fc1cccc(CN2CCN(Cc3ccc4c(c3)OCO4)CC2)c1	2	-6
SMILES	mHTT-CaM PPI inh	Pf apPOL block
CCCCCC(=O)NC(Oc1ccccc1)C(Cl)(Cl)Cl (stereo not given)	81*	-4
CN1C(=O)C(=Cc2cn(Cc3ccccc3C#N)c3ccccc23)C(=O)N(C)C1=O	-1	7
COc1cc(/C=C/[N+](=O)[O-])cc(I)c1OCc1ccccc1F	1	-2
COc1cc(OC)c(OC)cc1CNCCc1cccc(Cl)c1	2	-2
CN(C)C(=O)Oc1ccc2c(c1)OC(=Cc1ccc(Br)cc1)C2=O	3	-9
COc1cc2c(cc1OC)C(C(C)C)NC(C)(C)C2 (stereo not given)	3	-5
O=C1Nc2ccccc2NC12CCNCC2	24	11
Cc1cccc(NC(c2ccc(N(C)C)cc2)c2ccc3ccc(C)nc3c2O)n1 (stereo not given)	100*	-4
Nc1nc2ccccc2c(-c2cccc3ccccc23)c1CN1CC1	98*	·
O=[N+]([O-])c1cc2nonc2c2n[nH]nc12	10	·
O=C(O)c1cccc2c1NC(C(=O)O)C1CC(Sc3ccccc3[N+](=O)[O-])C(Cl)C21 (stereo not given)	77*	-5
Cn1c(C=C(C#N)C#N)ccc1S(C)(=O)=O	·	-1
COc1ccc(OC)c(NC(=O)CN2C(=O)C(C)N=C(c3ccccc3)c3ccccc32)c1 (stereo not given)	16	-19
Cc1ccc2cccc(OC(=O)N(C)c3ccccc3)c2n1	-7	2
CCOc1cc(/C=C/[N+](=O)[O-])cc(I)c1O	57*	-2
CN1C2CCC1CC(N=Cc1ccccc1)C2 (stereo not given)	·	-6
CN(C)/C=C/c1c(C=O)c2cc([N+](=O)[O-])ccc2n1Cc1ccccc1	100*	-56
Brc1ccc2c(c1)C1C=CCC1C(c1cccnc1)N2 (stereo not given)	85*	-4
CCCCCCCCc1[se]c2ccccc2c1I	-37	-3
COc1ccc2c(c1)C1(CCN(C(=O)C3CCCC3)C1)C(=O)N2C (stereo not given)	2	-2
CCC(=O)N1N=C2C3CCN(CC3)C2C1c1cc(OC)ccc1OC (stereo not given)	-5	-4
COc1cc(CNCCc2cccc(F)c2)c([N+](=O)[O-])cc1OC	2	1
CCOC(=O)C1(c2ccccc2)Oc2ccccc2C(c2ccc(OC)cc2)=C1C(=O)OC (stereo not given)	14	1
CC12CN3CC(C)(CN(C1)C3c1ccncc1)C2=O (stereo not given)	2	-5
Cc1ccc(CS(=O)(=O)Cc2ccc(C(=O)N3CCC4(CC3)OCCO4)o2)cc1	-2	-15
Cc1[nH]c2ccccc2c1CCN	100*	1
